Measurements as given in PubChem BioAssay AID492948 (National Center for Advancing Translational Sciences (NCATS), 2010).
Results filed as inconclusive are left out. Calls of active or inactive are those of the source. Calls follow the shape of the dose curve; as a rule, active = well fitted activation curve with a large enough effect; inconclusive = small, poorly fitted or top-dose-only effect; inactive = no such curve, though single readings can be large or run the other way.

assay: qHTS Assay for Agonists of the Relaxin Receptor RXFP1: V1B Hit Validation; conditions: HEK293 V1B cells, cAMP TR-FRET, 30 min; series mostly up to 115 µM; activation: at the top concentration;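 also: counter-screen in HEK293 cells expressing V1B rather than RXFP1 for selectivity; nearly all actives have a fitted effect of over 65% in size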;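 as to activation: cAMP accumulation with PDE4 inhibitor Ro 20-1724 present during compound exposure; 0% = buffer alone basal and 100% = 29 nM porcine relaxin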
Method in brief: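 cAMP accumulation, read by TR-FRET competition after lysis, in V1B-expressing HEK293 cells given compound for 30 min at 37C with Ro 20174 present. Responses scaled between buffer basal and 29 nM porcine relaxin; Hill-equation EC50.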
Potency is read from the fitted curve at half-maximal effect.

Question: Which Potency does the source give for `CC(=O)Nc1ccc(NC(=O)CSc2ccc3nnc(-c4cccnc4)n3n2)cc1` here?
Answer: The Potency was 13.8 µM (active).

Question: Which Potency does the source give for `O=C(COc1ncnc2scc(-c3ccccc3)c12)NCCN1C(=O)CSC1=O` here?
Answer: Its Potency is 19.4 µM (active).

Question: For `CCOc1ccc(NC(=O)CSc2ccc3nnc(-c4cccnc4)n3n2)cc1`, which Potency is on record?
Answer: The Potency was 38.9 µM (active).

Question: Which “activation” value does the source give for `COc1ccc(Nc2ncc(C#N)c(N)n2)c(OC)c1` here?
Answer: Its value is -2.08% (inactive).

Question: With `O=C(Nc1ccccc1C(=O)NCc1ccco1)c1ccco1` as the compound, how does the “activation” value read?
Answer: The value was 4.18% [at 127 µM] (inactive).

Question: For `Cc1cc(C)n2nc(C(=O)Nc3ccc4c(c3)OCCO4)nc2n1`, which Potency is on record?
Answer: The Potency was 6.15 µM (active).

Question: For `c1ccc(-c2nnc(-c3ccccn3)c(-c3ccccn3)n2)nc1`, which “activation” value is on record?
Answer: The value was -1.59% (inactive).

Question: With `COC(=O)[C@@H]1C[C@@]2(O)[C@H](O)[C@H](O)[C@H](O)C[C@H]2N1Cc1cc(F)ccc1F` as the compound, how does the “activation” value read?
Answer: Its value is 3.86% (inactive).

Question: With `CC(C)c1ccccc1NC(=O)c1ccccc1NC(=O)C1CCCCC1` as the compound, how does the “activation” value read?
Answer: The value was 8.65% [at 127 µM] (inactive).

Question: With `CCNc1nc(NCC)nc(N(C)/N=C/c2ccco2)n1` as the compound, how does the “activation” value read?
Answer: Its value is 2.96% (inactive).

Question: Which Potency does the source give for `CCCN(CCC)S(=O)(=O)c1cc(CN2C(=O)c3cccnc3C2=O)ccc1OC` here?
Answer: Its Potency is 30.9 µM (active).

Question: With `CCC(=O)Nc1ccc(-n2nnnc2SCC(=O)NNC(=O)c2ccco2)cc1` as the compound, how does the “activation” value read?
Answer: Its value is 1.43% (inactive).

Question: With `COc1ccccc1CNS(=O)(=O)c1cc(CN2C(=O)c3cccnc3C2=O)ccc1OC` as the compound, how does the Potency read?
Answer: The Potency was 27.5 µM (active).

Question: Which Potency does the source give for `Cc1nc2scc(C)n2c(=O)c1S(=O)(=O)N1CCN(c2ccccn2)CC1` here?
Answer: Its Potency is 30.9 µM (active).

Question: For `COC(=O)c1nc2ccc(N3CCOCC3)cc2c(C)c1C(=O)OC`, which Potency is on record?
Answer: Its Potency is 34.6 µM (active).

Question: For `Cc1ccccc1NC(=O)CNc1ccccc1C(=O)NCc1ccco1`, which “activation” value is on record?
Answer: The value was 7.03% [at 127 µM] (inactive).

Question: Which “activation” value does the source give for `C=CCNc1ncnc2c1ncn2C1OC(CO)C(O)C1O` (configuration not stated) here?
Answer: The value was -32.1% (inactive).

Question: For `O=C(CCc1nnc2ccc(N3CCC4(CC3)OCCO4)nn12)NCc1ccc(F)cc1`, which Potency is on record?
Answer: The Potency was 38.9 µM (active).

Question: With `O=C(Nc1ccccc1C(=O)N1CCNCC1)c1ccco1` as the compound, how does the “activation” value read?
Answer: Its value is -5.42% [at 127 µM] (inactive).

Question: For `Cc1ccc(CN(C)C(=O)c2ccc3c(c2)NC(=O)CS3)o1`, which “activation” value is on record?
Answer: The value was -30.6% (inactive).

Question: With `N#CCCSc1ncnc2c1oc1ccccc12` as the compound, how does the Potency read?
Answer: Its Potency is 19.4 µM (active).

Question: With `CC(C)n1cnc2c(N(C)c3cccc(Cl)c3)nc(N(CCO)CCO)nc21` as the compound, how does the “activation” value read?
Answer: Its value is -3.24% (inactive).

Question: Which Potency does the source give for `O=C(NC1CCCCCC1)c1cc2c(=O)n3ccccc3nc2s1` here?
Answer: The Potency was 38.9 µM (active).

Question: With `Cc1ccccc1OCC(=O)Nc1sc(C(=O)Nc2cccc(C)c2C)c(C)c1C#N` as the compound, how does the Potency read?
Answer: Its Potency is 6.15 µM (active).

Question: Which Potency does the source give for `CCOC(=O)CNC(=O)CSc1nc2c(C)cccc2cc1CC` here?
Answer: Its Potency is 17.3 µM (active).

Question: For `O=S(=O)(c1cccc(-c2cn3cccnc3n2)c1)N1CCOCC1`, which Potency is on record?
Answer: The Potency was 19.5 µM (active).

Question: For `Cc1noc(NS(=O)(=O)c2ccc(N3Cc4ccccc4C3=O)cc2)c1C`, which Potency is on record?
Answer: Its Potency is 11.9 µM (active).

Question: With `CCOC(=O)c1sc(=NC(=O)c2ccc(S(=O)(=O)N(C)c3ccccc3)cc2)n(C)c1C` as the compound, how does the Potency read?
Answer: Its Potency is 30.8 µM (active).

Question: Which “activation” value does the source give for `Cc1cccc(-c2nnc(SCC(=O)NC3CC3)n2C)c1` here?
Answer: Its value is -32.2% (inactive).

Question: With `CC(C(=O)OCC(=O)N(C)C1(C#N)CCCCC1)N1C(=O)c2ccccc2C1=O` (configuration not stated) as the compound, how does the Potency read?
Answer: Its Potency is 13.8 µM (active).

Question: With `CCn1c(SCC(=O)Nc2ccc(NC(C)=O)cc2)nc2c1c(=O)n(C)c(=O)n2C` as the compound, how does the Potency read?
Answer: Its Potency is 30.9 µM (active).

Question: For `O=c1c2ccccc2cnn1Cc1n[nH]c(=S)n1-c1ccc(F)c(Cl)c1`, which Potency is on record?
Answer: Its Potency is 21.9 µM (active).

Question: With `O=S(=O)(Nc1ccccc1C(F)(F)F)c1ccc(-c2ccccn2)s1` as the compound, how does the Potency read?
Answer: The Potency was 21.9 µM (active).

Question: With `NC(=S)c1cc2ccc(O)cc2oc1=O` as the compound, how does the Potency read?
Answer: The Potency was 4.35 µM (active).

Question: For `CCN(CC)S(=O)(=O)c1ccc2c(c1)N(CC(=O)Nc1cccnc1Cl)C(=O)CO2`, which Potency is on record?
Answer: The Potency was 17.3 µM (active).

Question: Which Potency does the source give for `Cc1nn(CCCC(=O)NCc2ccc(F)cc2)c(=O)c2nccn12` here?
Answer: The Potency was 38.9 µM (active).

Question: For `NCCNC(=O)Cc1ccc(NC(=O)Cc2ccc(Nc3ncnc4c3ncn4[C@@H]3O[C@H](CO)[C@@H](O)[C@H]3O)cc2)cc1`, which Potency is on record?
Answer: The Potency was 2.75 µM (active).
